In the supplement of paper PMC10849652:
About 8,800 targets were measured; listed, in parts, are those with a hit and a random draw of the rest. About 0.5% of all pairs of compound and target were hits.

Columns and labels:
Test in all cases: log2 fold change, soluble protein after heating vs DMSO (PISA); higher = thermal stabilisation; K562 lysate, 10 uM; active = over 0.2 and 3.5 SD of the protein, either way, in both replicates (recomputed)
vemurafenib = compound: CCCS(=O)(=O)Nc1ccc(F)c(C(=O)c2c[nH]c3ncc(-c4ccc(Cl)cc4)cc23)c1F [vemurafenib]
Summary of the method: (§1)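 K562 pellets were dounce-homogenised in PBS pH 7.4 containing 1 mM MgCl2, and the crude extract, at 1 mg/mL protein, was exposed to 10 μM compound for 30 min. Aliquots were heated for 3 min across 48°C-58°C, pooled, brought to 0.5% NP-40 at 4°C and spun at 21,000xg for 90 min, with the supernatant taken as soluble protein. TMTpro 16plex LC-MS/MS with equalised channel sums quantified that protein. Values are log-two fold changes in thermal stability relative to solvent controls, taken from duplicates.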

[1] = compound: CCCS(=O)(=O)Nc1ccc(F)c(C(=O)c2c[nH]c3ncc(Cl)cc23)c1F
Summary of the method: as §1

barasertib = compound: CCN(CCCOc1ccc2c(Nc3cc(CC(=O)Nc4cccc(F)c4)[nH]n3)ncnc2c1)CCOP(=O)(O)O [barasertib]
Summary of the method: as §1

[2] = compound: CC[C@@H]1C(=O)N(C)c2cnc(Nc3ccc(C(=O)NC4CCN(C)CC4)cc3OC)nc2N1C1CCCC1
Summary of the method: as §1

volasertib = compound: CC[C@@H]1C(=O)N(C)c2cnc(Nc3ccc(C(=O)N[C@H]4CC[C@H](N5CCN(CC6CC6)CC5)CC4)cc3OC)nc2N1C(C)C [volasertib]
Summary of the method: as §1

[3] = compound: CCn1c(C(=O)N(C2CC2)C2CC2)cc2c3c(ncn3C)c(Nc3cc(C)n(C)n3)nc21
Summary of the method: as §1

[4] = compound: CCn1cc(-c2ccnc3[nH]c(-c4cccc(CN(C)C)c4)cc23)c(-c2ccc(NC(=O)N(C)C)cc2)n1
Summary of the method: as §1

[5] = compound: CN1CCC(CNc2ccc3ncc(-c4cccc(OC(F)(F)F)c4)n3n2)CC1
Summary of the method: as §1

saracatinib = compound: CN1CCN(CCOc2cc(OC3CCOCC3)c3c(Nc4c(Cl)ccc5c4OCO5)ncnc3c2)CC1 [saracatinib]
Summary of the method: as §1

sotrastaurin = compound: CN1CCN(c2nc(C3=C(c4c[nH]c5ccccc45)C(=O)NC3=O)c3ccccc3n2)CC1 [sotrastaurin]
Summary of the method: as §1

alvocidib = compound: CN1CC[C@H](c2c(O)cc(O)c3c(=O)cc(-c4ccccc4Cl)oc23)[C@H](O)C1 [alvocidib]
Summary of the method: as §1

Tubastatin A = compound: CN1CCc2c(c3ccccc3n2Cc2ccc(C(=O)NO)cc2)C1 [Tubastatin A]
Summary of the method: as §1

[6] = compound: CNC(=O)C1=CC=CC=C1NC2=NC(=NC=C2Cl)NC3=C(C=C(C=C3)N4CCOCC4)OC
Summary of the method: as §1

defactinib = compound: CNC(=O)c1ccc(Nc2ncc(C(F)(F)F)c(NCc3nccnc3N(C)S(C)(=O)=O)n2)cc1 [defactinib]
Summary of the method: as §1

[7] = compound: CNc1nc(-c2ccc3c(N)n[nH]c3c2)cc(N2C[C@@H](C(=O)NC3CCCCC3)CC[C@H]2C)n1
Summary of the method: as §1

encorafenib = compound: COC(=O)N[C@@H](C)CNc1nccc(-c2cn(C(C)C)nc2-c2cc(Cl)cc(NS(C)(=O)=O)c2F)n1 [encorafenib]
Summary of the method: as §1

[8] = compound: COC(=O)[C@H](CCSC)NC(=O)C1=C(C=C(C=C1)NC[C@H](CS)N)C2=CC=CC=C2
Summary of the method: as §1

alisertib = compound: COc1cc(Nc2ncc3c(n2)-c2ccc(Cl)cc2C(c2c(F)cccc2OC)=NC3)ccc1C(=O)O [alisertib]
Summary of the method: as §1

[9] = compound: COc1cc2nc(-c3cc(F)ccc3O)nc(N[C@@H]3CNC[C@H]3C(C)(C)O)c2cc1OC
Summary of the method: as §1

gefitinib = compound: COc1cc2ncnc(Nc3ccc(F)c(Cl)c3)c2cc1OCCCN1CCOCC1 [gefitinib]
Summary of the method: as §1

Measured: log2 fold change

CANX isoform 2 (UniProt P27824)
inactive: vemurafenib 0.015 | [1] -0.012 | barasertib -0.015 | [2] 0.061 | volasertib 0.033 | [3] -0.014 | [4] -0.074 | [5] 0.034 | saracatinib 0.001 | sotrastaurin 0.036 | alvocidib -0.024 | Tubastatin A 0.05 | [6] -0.006 | defactinib 0.002 | [7] -0.003 | encorafenib 0.027 | [8] -0.015 | alisertib -0.008 | [9] 0.023 | gefitinib 0.008

BRD2 isoform 2 (UniProt P25440)
UniProt P25440, sequence (P25440 whole entry, looked up): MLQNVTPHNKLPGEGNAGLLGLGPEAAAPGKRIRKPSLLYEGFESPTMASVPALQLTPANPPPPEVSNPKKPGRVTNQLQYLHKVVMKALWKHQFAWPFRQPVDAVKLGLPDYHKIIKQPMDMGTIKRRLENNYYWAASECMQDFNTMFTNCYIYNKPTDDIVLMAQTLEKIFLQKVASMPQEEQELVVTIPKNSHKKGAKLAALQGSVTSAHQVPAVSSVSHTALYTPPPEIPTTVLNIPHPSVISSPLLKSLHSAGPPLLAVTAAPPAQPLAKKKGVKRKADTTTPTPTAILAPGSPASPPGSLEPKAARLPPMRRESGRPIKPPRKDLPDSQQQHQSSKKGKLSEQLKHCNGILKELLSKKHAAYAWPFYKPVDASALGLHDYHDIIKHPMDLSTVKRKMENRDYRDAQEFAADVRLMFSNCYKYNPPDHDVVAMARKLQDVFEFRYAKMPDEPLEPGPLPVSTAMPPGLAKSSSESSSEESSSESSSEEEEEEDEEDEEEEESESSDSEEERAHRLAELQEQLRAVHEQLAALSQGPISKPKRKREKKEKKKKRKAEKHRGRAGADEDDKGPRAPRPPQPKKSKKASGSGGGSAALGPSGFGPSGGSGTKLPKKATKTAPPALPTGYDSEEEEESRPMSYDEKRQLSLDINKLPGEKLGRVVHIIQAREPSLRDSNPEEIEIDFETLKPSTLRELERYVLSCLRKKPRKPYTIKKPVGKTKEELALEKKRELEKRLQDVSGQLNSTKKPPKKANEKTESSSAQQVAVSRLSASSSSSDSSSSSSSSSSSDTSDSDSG
active: [2] 0.548 | [4] 0.617
inactive: vemurafenib 0.033 | [1] -0.153 | barasertib -0.053 | volasertib 0.369 | [3] 0.042 | [5] -0.066 | saracatinib -0.047 | sotrastaurin -0.1 | alvocidib 0.06 | Tubastatin A 0.002 | [6] 0.059 | defactinib -0.187 | [7] 0.068 | encorafenib 0.084 | [8] -0.118 | alisertib 0 | [9] 0.019 | gefitinib -0.009

CCNB2 (UniProt O95067)
UniProt O95067, sequence (O95067 whole entry, looked up): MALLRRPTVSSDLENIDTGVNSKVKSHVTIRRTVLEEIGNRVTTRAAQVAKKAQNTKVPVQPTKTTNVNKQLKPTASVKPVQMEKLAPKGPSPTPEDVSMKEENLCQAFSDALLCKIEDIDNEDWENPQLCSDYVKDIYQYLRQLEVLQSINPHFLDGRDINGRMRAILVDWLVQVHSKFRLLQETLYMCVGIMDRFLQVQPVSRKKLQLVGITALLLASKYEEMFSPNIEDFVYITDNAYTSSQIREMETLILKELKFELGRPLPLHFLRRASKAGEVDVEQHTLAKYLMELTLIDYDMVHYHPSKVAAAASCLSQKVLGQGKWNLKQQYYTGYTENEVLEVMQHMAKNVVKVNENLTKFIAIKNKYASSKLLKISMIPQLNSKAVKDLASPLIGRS
inactive: vemurafenib 0.04 | [1] -0.008 | barasertib 0.06 | [2] 0.037 | volasertib -0.072 | [3] -0.059 | [4] -0.085 | [5] 0.011 | saracatinib 0.038 | sotrastaurin 0.078 | alvocidib 0.046 | Tubastatin A 0.027 | [6] 0.028 | defactinib -0.044 | [7] 0 | encorafenib 0.039 | [8] 0.032 | alisertib -0.076 | [9] 0.031 | gefitinib 0.084

CBX5 (UniProt P45973)
active: [4] -0.215
inactive: vemurafenib 0.028 | [1] 0.026 | barasertib -0.025 | [2] 0.018 | volasertib 0.016 | [3] -0.073 | [5] 0.066 | saracatinib 0.001 | sotrastaurin 0.016 | alvocidib -0.07 | Tubastatin A 0.037 | [6] 0.073 | defactinib -0.011 | [7] 0.021 | encorafenib -0.035 | [8] -0.007 | alisertib -0.054 | [9] 0.021 | gefitinib 0.009

CASP9 (UniProt P55211)
inactive: vemurafenib -0.017 | [1] 0.001 | barasertib -0.002 | [2] 0.025 | volasertib 0.029 | [3] -0.061 | [4] -0.013 | [5] 0.005 | saracatinib 0.003 | sotrastaurin 0.045 | alvocidib -0.01 | Tubastatin A -0.043 | [6] -0.021 | defactinib 0.039 | [7] -0.014 | encorafenib 0.023 | [8] -0.077 | alisertib 0.014 | [9] 0.017 | gefitinib 0.052

CCNYL1 (UniProt Q8N7R7)
inactive: vemurafenib -0.072 | [1] 0.003 | barasertib -0.046 | [2] 0.031 | volasertib -0.046 | [3] 0.012 | [4] -0.188 | [5] 0.269 | saracatinib 0.051 | sotrastaurin 0.034 | alvocidib -0.074 | Tubastatin A -0.076 | [6] 0.061 | defactinib 0.024 | [7] 0.055 | encorafenib 0.011 | [8] 0.032 | alisertib -0.012 | [9] 0.032 | gefitinib 0.101

AURKAIP1 (UniProt Q9NWT8)
inactive: vemurafenib 0.043 | [1] -0.124 | barasertib 0.055 | [2] 0.071 | volasertib 0.043 | [3] -0.129 | [4] -0.027 | [5] 0.129 | saracatinib 0.023 | sotrastaurin -0.055 | alvocidib 0.026 | Tubastatin A 0.219 | [6] -0.02 | defactinib 0.083 | [7] 0.072 | encorafenib 0.077 | [8] -0.057 | alisertib 0.067 | [9] 0.098 | gefitinib -0.032

CAMKK1 isoform 2 (UniProt Q8N5S9)
inactive: vemurafenib -0.041 | [1] -0.062 | barasertib 0.11 | [2] 0.103 | volasertib 0.136 | [3] 0.115 | [4] -0.204 | [5] 0.041 | saracatinib -0.063 | sotrastaurin -0.013 | alvocidib 0.088 | Tubastatin A -0.167 | defactinib 0.051 | [7] -0.118 | encorafenib 0.014 | [8] 0.126 | alisertib -0.033 | [9] -0.048 | gefitinib 0.03
active: [6] 0.305

CCNY (UniProt Q8ND76)
inactive: vemurafenib -0.011 | [1] 0 | barasertib -0.016 | [2] -0.148 | volasertib 0.036 | [3] -0.103 | [4] 0.032 | [5] 0.037 | saracatinib 0.063 | sotrastaurin 0.025 | alvocidib 0.001 | Tubastatin A -0.139 | [6] -0.015 | defactinib 0.011 | [7] 0.04 | encorafenib 0.023 | [8] -0.085 | alisertib 0.037 | [9] 0.008 | gefitinib -0.091

C3 (UniProt P01024)
UniProt P01024, sequence (P01024 whole entry, looked up): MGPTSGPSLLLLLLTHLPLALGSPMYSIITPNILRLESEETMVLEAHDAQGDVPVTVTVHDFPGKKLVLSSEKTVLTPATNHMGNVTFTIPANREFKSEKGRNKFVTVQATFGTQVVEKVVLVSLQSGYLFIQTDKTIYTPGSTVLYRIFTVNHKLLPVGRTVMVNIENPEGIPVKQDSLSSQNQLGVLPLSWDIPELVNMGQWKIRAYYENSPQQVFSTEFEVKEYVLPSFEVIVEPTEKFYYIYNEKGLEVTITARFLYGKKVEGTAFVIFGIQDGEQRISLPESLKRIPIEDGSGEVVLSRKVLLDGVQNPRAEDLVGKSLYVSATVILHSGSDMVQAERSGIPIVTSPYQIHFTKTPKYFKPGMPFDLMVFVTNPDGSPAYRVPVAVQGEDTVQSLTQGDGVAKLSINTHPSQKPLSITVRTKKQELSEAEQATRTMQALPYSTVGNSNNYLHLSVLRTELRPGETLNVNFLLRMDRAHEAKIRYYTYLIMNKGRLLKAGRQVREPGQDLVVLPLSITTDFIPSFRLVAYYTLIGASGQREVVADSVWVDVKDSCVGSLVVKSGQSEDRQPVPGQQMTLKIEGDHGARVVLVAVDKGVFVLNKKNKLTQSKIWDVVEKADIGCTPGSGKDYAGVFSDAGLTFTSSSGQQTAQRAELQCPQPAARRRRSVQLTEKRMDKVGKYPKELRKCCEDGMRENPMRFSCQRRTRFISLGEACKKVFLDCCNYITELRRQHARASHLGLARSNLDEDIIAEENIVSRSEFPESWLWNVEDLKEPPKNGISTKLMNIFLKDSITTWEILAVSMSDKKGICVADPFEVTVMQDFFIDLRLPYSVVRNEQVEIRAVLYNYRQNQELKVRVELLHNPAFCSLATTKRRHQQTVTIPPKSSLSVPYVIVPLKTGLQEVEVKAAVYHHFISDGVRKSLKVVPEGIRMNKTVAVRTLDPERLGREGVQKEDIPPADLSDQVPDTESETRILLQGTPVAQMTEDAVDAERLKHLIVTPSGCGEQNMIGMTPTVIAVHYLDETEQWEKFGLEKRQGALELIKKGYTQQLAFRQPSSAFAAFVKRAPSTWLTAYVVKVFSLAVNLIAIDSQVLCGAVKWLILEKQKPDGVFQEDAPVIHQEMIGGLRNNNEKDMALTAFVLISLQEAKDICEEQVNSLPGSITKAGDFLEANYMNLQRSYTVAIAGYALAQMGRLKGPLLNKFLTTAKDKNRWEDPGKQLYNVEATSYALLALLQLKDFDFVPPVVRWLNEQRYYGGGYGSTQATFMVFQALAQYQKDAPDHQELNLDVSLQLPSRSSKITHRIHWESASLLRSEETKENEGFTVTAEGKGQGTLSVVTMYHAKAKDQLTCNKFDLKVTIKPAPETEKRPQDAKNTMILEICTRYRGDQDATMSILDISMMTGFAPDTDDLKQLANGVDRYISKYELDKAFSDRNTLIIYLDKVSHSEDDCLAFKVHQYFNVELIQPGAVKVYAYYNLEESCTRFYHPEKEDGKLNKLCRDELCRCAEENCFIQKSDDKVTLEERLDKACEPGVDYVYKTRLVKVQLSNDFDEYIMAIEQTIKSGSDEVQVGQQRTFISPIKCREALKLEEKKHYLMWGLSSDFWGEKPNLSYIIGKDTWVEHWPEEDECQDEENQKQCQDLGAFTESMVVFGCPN
inactive: vemurafenib -0.02 | [1] 0.042 | barasertib 0.059 | [2] 0.07 | volasertib 0.009 | [3] -0.096 | [4] -0.134 | [5] 0.039 | saracatinib 0.001 | sotrastaurin 0.014 | alvocidib -0.027 | Tubastatin A 0.051 | [6] 0.041 | defactinib 0.01 | [7] 0.008 | encorafenib 0 | [8] 0.054 | alisertib -0.031 | [9] -0.005 | gefitinib 0.05

CEPT1 (UniProt Q9Y6K0)
UniProt Q9Y6K0, sequence (Q9Y6K0 whole entry, looked up): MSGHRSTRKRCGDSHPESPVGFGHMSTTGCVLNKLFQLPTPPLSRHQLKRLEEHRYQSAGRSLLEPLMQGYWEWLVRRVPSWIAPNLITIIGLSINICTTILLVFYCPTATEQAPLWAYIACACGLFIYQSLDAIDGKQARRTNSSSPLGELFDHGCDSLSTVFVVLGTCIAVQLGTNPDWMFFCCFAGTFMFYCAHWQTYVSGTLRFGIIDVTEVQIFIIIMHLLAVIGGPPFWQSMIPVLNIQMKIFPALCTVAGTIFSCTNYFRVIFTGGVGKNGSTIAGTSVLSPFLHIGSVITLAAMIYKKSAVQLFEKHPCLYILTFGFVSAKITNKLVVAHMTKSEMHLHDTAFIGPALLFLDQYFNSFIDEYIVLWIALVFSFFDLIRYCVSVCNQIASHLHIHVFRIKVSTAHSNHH
inactive: vemurafenib -0.031 | [1] 0.006 | barasertib 0.08 | [2] -0.006 | volasertib 0.042 | [3] -0.079 | [4] -0.102 | [5] 0.084 | saracatinib 0.037 | sotrastaurin -0.008 | alvocidib -0.012 | Tubastatin A 0.055 | [6] -0.024 | defactinib 0 | [7] -0.051 | encorafenib 0.019 | [8] -0.025 | alisertib 0.054 | [9] -0.123 | gefitinib -0.036

ATG13 isoform 2 (UniProt O75143)
active: [4] -0.281
inactive: vemurafenib -0.05 | [1] 0.042 | barasertib 0.024 | [2] 0.036 | volasertib 0.007 | [3] 0.015 | [5] 0.077 | saracatinib 0.005 | sotrastaurin 0.053 | alvocidib -0.106 | Tubastatin A -0.035 | [6] 0.013 | defactinib 0.03 | [7] 0.026 | encorafenib 0.054 | [8] -0.045 | alisertib 0.038 | [9] 0.017 | gefitinib -0.013

CCDC51 (UniProt Q96ER9)
UniProt Q96ER9, sequence (Q96ER9 whole entry, looked up): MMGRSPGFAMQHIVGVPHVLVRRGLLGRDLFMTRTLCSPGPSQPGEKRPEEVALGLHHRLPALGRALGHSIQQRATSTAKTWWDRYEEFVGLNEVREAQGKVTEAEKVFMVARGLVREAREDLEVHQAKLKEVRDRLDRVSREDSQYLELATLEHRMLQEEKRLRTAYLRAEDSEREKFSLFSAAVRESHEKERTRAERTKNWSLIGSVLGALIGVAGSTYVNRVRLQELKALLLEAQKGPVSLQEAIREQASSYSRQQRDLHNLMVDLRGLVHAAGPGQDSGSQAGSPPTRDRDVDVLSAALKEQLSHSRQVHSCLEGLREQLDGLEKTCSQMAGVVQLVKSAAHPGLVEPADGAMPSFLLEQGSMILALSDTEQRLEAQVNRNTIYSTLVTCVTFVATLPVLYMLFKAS
inactive: vemurafenib 0.001 | [1] -0.008 | barasertib 0.027 | [2] -0.005 | volasertib 0.002 | [3] -0.009 | saracatinib -0.034 | sotrastaurin -0.072 | alvocidib 0.127 | Tubastatin A -0.037 | [6] -0.001 | defactinib 0.008 | [7] 0.038 | encorafenib -0.008 | [8] -0.001 | alisertib 0.016 | [9] -0.066 | gefitinib 0.022
active: [4] 0.262 | [5] -0.422

BRAT1 (UniProt Q6PJG6)
UniProt Q6PJG6, sequence (Q6PJG6 whole entry, looked up): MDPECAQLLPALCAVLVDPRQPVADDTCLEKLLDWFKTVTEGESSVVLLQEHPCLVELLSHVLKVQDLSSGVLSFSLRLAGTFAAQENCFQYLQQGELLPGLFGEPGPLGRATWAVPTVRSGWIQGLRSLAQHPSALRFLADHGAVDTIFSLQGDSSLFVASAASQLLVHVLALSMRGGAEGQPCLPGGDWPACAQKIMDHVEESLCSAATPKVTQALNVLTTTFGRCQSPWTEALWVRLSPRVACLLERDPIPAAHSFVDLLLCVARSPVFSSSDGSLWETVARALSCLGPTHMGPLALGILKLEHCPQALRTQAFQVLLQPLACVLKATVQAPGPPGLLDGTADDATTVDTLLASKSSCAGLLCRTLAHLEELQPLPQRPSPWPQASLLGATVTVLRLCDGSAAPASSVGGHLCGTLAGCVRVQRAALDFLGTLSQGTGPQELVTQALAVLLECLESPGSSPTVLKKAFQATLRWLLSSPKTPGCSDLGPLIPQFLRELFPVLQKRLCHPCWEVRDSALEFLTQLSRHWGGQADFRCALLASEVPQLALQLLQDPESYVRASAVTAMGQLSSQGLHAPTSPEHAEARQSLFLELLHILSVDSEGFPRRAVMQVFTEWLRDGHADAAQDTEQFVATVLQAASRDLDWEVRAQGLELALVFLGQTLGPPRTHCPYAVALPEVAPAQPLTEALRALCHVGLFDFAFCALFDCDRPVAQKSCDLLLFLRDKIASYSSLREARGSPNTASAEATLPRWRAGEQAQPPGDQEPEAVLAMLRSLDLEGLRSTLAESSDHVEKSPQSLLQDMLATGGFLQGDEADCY
inactive: vemurafenib 0.011 | [1] -0.014 | barasertib 0.042 | [2] -0.086 | volasertib -0.046 | [3] 0.055 | [4] -0.023 | [5] -0.007 | saracatinib 0.016 | sotrastaurin 0.037 | alvocidib -0.018 | Tubastatin A -0.143 | [6] 0.031 | defactinib -0.046 | [7] -0.041 | encorafenib 0.01 | [8] 0.024 | alisertib -0.008 | [9] 0.018 | gefitinib -0.007

CD63 (UniProt P08962)
UniProt P08962, sequence (P08962 whole entry, looked up): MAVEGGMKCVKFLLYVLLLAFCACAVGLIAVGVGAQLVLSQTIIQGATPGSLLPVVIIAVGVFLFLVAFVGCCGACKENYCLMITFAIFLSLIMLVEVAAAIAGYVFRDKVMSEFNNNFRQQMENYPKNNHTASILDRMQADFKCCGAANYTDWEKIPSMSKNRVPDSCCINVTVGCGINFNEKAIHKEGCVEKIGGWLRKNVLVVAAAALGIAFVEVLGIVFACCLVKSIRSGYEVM
active: [4] -0.593
inactive: vemurafenib -0.079 | [1] 0.084 | barasertib 0.037 | [2] -0.036 | volasertib 0.023 | [3] -0.011 | [5] 0.175 | saracatinib 0.073 | sotrastaurin 0.057 | alvocidib -0.184 | Tubastatin A 0.023 | [6] -0.013 | defactinib 0.089 | [7] -0.101 | encorafenib 0.046 | [8] -0.055 | alisertib 0.01 | [9] -0.02 | gefitinib -0.023

CBX1 (UniProt P83916)
UniProt P83916, sequence (P83916 whole entry, looked up): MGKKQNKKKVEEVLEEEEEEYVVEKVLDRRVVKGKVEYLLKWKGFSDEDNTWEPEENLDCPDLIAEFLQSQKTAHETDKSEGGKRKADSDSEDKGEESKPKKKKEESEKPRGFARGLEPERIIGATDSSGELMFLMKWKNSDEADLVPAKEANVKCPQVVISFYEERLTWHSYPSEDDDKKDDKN
inactive: vemurafenib 0.001 | [1] 0.015 | barasertib -0.075 | [2] 0.028 | volasertib 0.01 | [3] 0.006 | [5] -0.111 | saracatinib -0.003 | sotrastaurin 0.038 | alvocidib 0.078 | Tubastatin A 0.011 | [6] 0.011 | defactinib -0.001 | [7] 0.025 | encorafenib 0.01 | [8] -0.055 | alisertib 0.012 | [9] -0.025 | gefitinib 0.059
active: [4] 0.301
